This note sets out measurements from PubChem BioAssay (NCI).

Each structure is given as a SMILES string. Compounds without any hit were thinned out: in the full panel of roughly 83,000, 20% have a hit.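 The endpoint reported here, percent growth, reads 100 for growth as untreated, 0 for no net growth and -100 for all cells dead.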 Unmarked numbers belong to inactive results. Active and inactive are the calls of the source. How the source made its calls: active means growth percent below 10; inactive means the rest.

What all share (test): NCI-60 one-dose screen, 48 h (100 = growth as untreated, 0 = no growth, -100 = all killed)
One assay has as its system SR leukemia. The conditions noted are these: 10 µM unless noted.
The test system of another assay is RPMI-8226 leukemia. The conditions noted are these: 10 µM.
Another assay deals with OVCAR-8 ovarian. The conditions noted are these: 10 µM unless noted.
For another assay, the system named is OVCAR-5 ovarian. The conditions noted are these: 10 µM unless noted.
The subject of another assay is OVCAR-4 ovarian. The conditions noted are these: 10 µM unless noted.
Another assay deals with SK-OV-3 ovarian. The conditions noted are these: 10 µM.
A further assay concerns IGROV1 ovarian. The conditions noted are these: 10 µM unless noted.
For a further assay, the system named is OVCAR-3 ovarian. The conditions noted are these: 10 µM unless noted.
Another assay has as its system HS 578T breast. The conditions noted are these: 10 µM unless noted.
The test system of another assay is NCI/ADR-RES ovarian. The conditions noted are these: 10 µM unless noted.

For `COC(=O)C1C2CC3c4[nH]c5cc(OC)ccc5c4CCN3CC2CC(OC2CCCCO2)C1OC` (stereo not given), the growth in the assay on SR leukemia was 88.5%; in the assay with RPMI-8226 leukemia it was 87.5%; in the assay with OVCAR-8 ovarian, 96.2%; with OVCAR-5 ovarian, 105%; in the assay with OVCAR-4 ovarian, 93.6%; in the assay on SK-OV-3 ovarian, 101%. Moreover, the growth was 114% with IGROV1 ovarian, 107% in the assay with OVCAR-3 ovarian, 96.2% in the assay on HS 578T breast and 95.4% with NCI/ADR-RES ovarian.
`Nc1nc(N)c(C=Nc2ccc(Br)cc2)c(Nc2ccc(Br)cc2)n1`: the growth in the assay with SR leukemia was 64.2%; with RPMI-8226 leukemia, 113%; in the assay with OVCAR-8 ovarian it was 87.3%; in the assay on OVCAR-5 ovarian, 79.3%; in the assay with OVCAR-4 ovarian, 107%; in the assay with SK-OV-3 ovarian, 104%. Further, the growth in the assay with IGROV1 ovarian is 86.3%; in the assay with OVCAR-3 ovarian, 149%; in the assay with HS 578T breast it was 80.8%; with NCI/ADR-RES ovarian, 77.6%.
As for `COc1ccccc1CNCCCCCCCCCCCCN1C(=O)c2ccc3c4c(ccc(c24)C1=O)C(=O)N(CCCCCCCCCCCCNCc1ccccc1OC)C3=O`, the growth with SR leukemia is 7.77% (active); with RPMI-8226 leukemia, 2.41% (active); in the assay with OVCAR-8 ovarian, -60.9% (active); in the assay on OVCAR-5 ovarian it was 100%; with OVCAR-4 ovarian, 92.3%; with SK-OV-3 ovarian it was 117%. In addition, the growth with IGROV1 ovarian is 83%; in the assay on OVCAR-3 ovarian it was 44.5%; with HS 578T breast, -9.15% (active); with NCI/ADR-RES ovarian it was 85%.
Turning to `NS(=O)(=O)c1cc(Br)c2c(c1)S(=O)(=O)NCN2`, the growth in the assay on SR leukemia is 88%; in the assay on RPMI-8226 leukemia, 106%; in the assay with OVCAR-8 ovarian, 103%; in the assay on OVCAR-5 ovarian, 112%; in the assay on OVCAR-4 ovarian, 120%; in the assay on SK-OV-3 ovarian, 115%. For the same molecule, the growth is 115% in the assay with IGROV1 ovarian, 99.3% with OVCAR-3 ovarian, 110% in the assay on HS 578T breast and 135% with NCI/ADR-RES ovarian.
In the case of `C[C@H]1C(=O)C23CCC1C[C@@]21O[C@@H]2C(C)(C)C=CC(=O)C23COC1=O`, the growth is 102% in the assay with SR leukemia; 93.5% in the assay on RPMI-8226 leukemia; 101% in the assay with OVCAR-8 ovarian; 109% in the assay on OVCAR-5 ovarian; 108% with OVCAR-4 ovarian; 102% in the assay on SK-OV-3 ovarian. Also, the growth was 110% in the assay with IGROV1 ovarian, 126% in the assay on OVCAR-3 ovarian, 109% with HS 578T breast and 106% with NCI/ADR-RES ovarian.
For the molecule `C[C@@H](Oc1cc(-c2cnn(C3CC4(CCCNC4)C3)c2)cnc1N)c1c(Cl)ccc(F)c1Cl` (stereo not given in full), the growth is -3.47% (active) with SR leukemia; -0.0926% (active) with RPMI-8226 leukemia; 43.4% with OVCAR-8 ovarian; 34.3% with OVCAR-5 ovarian; 37.2% in the assay on OVCAR-4 ovarian; 78% in the assay with SK-OV-3 ovarian. For the same molecule, the growth is 48.9% with IGROV1 ovarian, 52% with OVCAR-3 ovarian, 30.5% in the assay with HS 578T breast and 46.1% in the assay with NCI/ADR-RES ovarian.
For `CN1CCn2c(c(Sc3ccc(C(=O)NO)cc3)c3ccccc32)C1=O`, the growth was 0.516% (active) in the assay on SR leukemia; -19.9% (active) in the assay with RPMI-8226 leukemia; -46.5% (active) in the assay on OVCAR-8 ovarian; 24.3% in the assay on OVCAR-5 ovarian; 14% in the assay on OVCAR-4 ovarian; 57.4% in the assay on SK-OV-3 ovarian. Also, the growth in the assay with IGROV1 ovarian was -44.1% (active); in the assay with OVCAR-3 ovarian, -32.5% (active); in the assay with HS 578T breast it was 49.3%; in the assay on NCI/ADR-RES ovarian it was 64.1%.
In the case of `COc1nc2c(cc1S(=O)(=O)c1ccccc1)CCc1c-2cnn1-c1cccc(Cl)c1`, the growth in the assay on SR leukemia was 47.4%; with RPMI-8226 leukemia, 56.6%; with OVCAR-8 ovarian, 81.8%; in the assay with OVCAR-5 ovarian it was 80.1%; in the assay on OVCAR-4 ovarian it was 87%; with SK-OV-3 ovarian, 83.2%. Also, the growth in the assay on IGROV1 ovarian is 94.9%; with OVCAR-3 ovarian, 93.7%; in the assay with HS 578T breast it was 102%; with NCI/ADR-RES ovarian it was 89.7%.
Turning to `O=C1c2ccccc2-c2nnc(-c3ccc(Br)cc3)cc21`, the growth with SR leukemia is 11.6%; with RPMI-8226 leukemia, 27.4%; in the assay with OVCAR-8 ovarian, 77.7%; with OVCAR-5 ovarian, 110%; in the assay on OVCAR-4 ovarian it was 10.1%; in the assay on SK-OV-3 ovarian, 91.6%. For the same molecule, the growth with IGROV1 ovarian is 40.4%; in the assay on OVCAR-3 ovarian, -23% (active); in the assay with HS 578T breast, 48.2%; in the assay on NCI/ADR-RES ovarian it was 9.3% (active).
Take `CC1SC(c2cccc(Oc3ccccc3)c2)N(CCc2cccs2)C1=O` (stereo not given): the growth is -2.19% (active) with SR leukemia; -13.5% (active) in the assay with RPMI-8226 leukemia; 0% (active) in the assay on OVCAR-8 ovarian; -13.9% (active) in the assay with OVCAR-5 ovarian; 8.45% (active) in the assay on OVCAR-4 ovarian; -8.94% (active) with SK-OV-3 ovarian. In addition, the growth in the assay on IGROV1 ovarian is -23.6% (active); with OVCAR-3 ovarian it was -98.1% (active); in the assay with HS 578T breast, -44.8% (active); in the assay with NCI/ADR-RES ovarian, -28% (active).
Consider `Cc1ccc(S(=O)(=O)N2CCc3ccc(O)c4c3C2CCc2ccccc2-4)cc1` (stereo not given), for which the growth in the assay with SR leukemia was 76.5%; with RPMI-8226 leukemia it was 95.8%; in the assay with OVCAR-8 ovarian it was 98.8%; in the assay on OVCAR-5 ovarian, 110%; with OVCAR-4 ovarian, 106%; in the assay on SK-OV-3 ovarian, 101%. Also, the growth in the assay with IGROV1 ovarian is 113%; with OVCAR-3 ovarian it was 99.1%; in the assay with HS 578T breast, 106%; in the assay on NCI/ADR-RES ovarian, 104%.
`C[C@@H](Oc1cc(-c2cnn(C3CC4(CNC4)C3)c2)cnc1N)c1c(Cl)ccc(F)c1Cl`: the growth in the assay on SR leukemia was -24.6% (active); in the assay with RPMI-8226 leukemia, 27.7%; in the assay on OVCAR-8 ovarian, 48.9%; in the assay with OVCAR-5 ovarian, 38.1%; in the assay on OVCAR-4 ovarian, 48.2%; with SK-OV-3 ovarian, 66.3%. The growth in the assay with IGROV1 ovarian was 64.2%; in the assay with OVCAR-3 ovarian, 63.2%; with HS 578T breast, 41.6%; in the assay with NCI/ADR-RES ovarian, 91.3%.
On to `Cc1ccc2c(N/N=C\c3ccco3)cc(C)nc2n1`, for which the growth was -8.66% (active) in the assay with SR leukemia; 64.7% with RPMI-8226 leukemia; 69.6% in the assay with OVCAR-8 ovarian; 80.4% in the assay on OVCAR-5 ovarian; 46.9% with OVCAR-4 ovarian; 98.6% with SK-OV-3 ovarian. In addition, the growth was 49% in the assay on IGROV1 ovarian, 88% in the assay on OVCAR-3 ovarian, 86.3% in the assay with HS 578T breast and 71.8% with NCI/ADR-RES ovarian.
Take `COC(=O)/C=C1/CCC2C3CCC4=CC(=O)C(Br)CC4(C)C3C(=O)CC12C` (stereo not given): the growth in the assay on SR leukemia was 33%; in the assay with RPMI-8226 leukemia, 61.1%; with OVCAR-8 ovarian, 63.1%; with OVCAR-5 ovarian it was 112%; in the assay on OVCAR-4 ovarian, 67.8%; in the assay with SK-OV-3 ovarian, 103%. Moreover, the growth with IGROV1 ovarian is 25.1%; in the assay with OVCAR-3 ovarian it was 89.5%; in the assay with HS 578T breast it was 86.7%; with NCI/ADR-RES ovarian, 81.7%.
Consider `N#Cc1ccc(C(F)(F)F)nc1N1CCC(C(=O)Nc2ccc(Cl)cc2)CC1`, for which the growth in the assay on SR leukemia was 48.3%; in the assay with RPMI-8226 leukemia it was 74.1%; in the assay on OVCAR-8 ovarian, 75.8%; in the assay on OVCAR-5 ovarian, 76.9%; in the assay on OVCAR-4 ovarian it was 69.1%; in the assay on SK-OV-3 ovarian it was 82.5%. The growth with IGROV1 ovarian is 102%; in the assay with OVCAR-3 ovarian, 99.4%; in the assay with HS 578T breast, 105%; in the assay with NCI/ADR-RES ovarian, 72.1%.
In the case of `CC(C)N1CCN(c2ccc(OC[C@H]3CO[C@](Cn4cncn4)(c4ccc(Cl)cc4Cl)O3)cc2)CC1`, the growth with SR leukemia was 58.1%; in the assay on RPMI-8226 leukemia, 88.7%; in the assay with OVCAR-8 ovarian, 100%; with OVCAR-5 ovarian, 85.1%; with OVCAR-4 ovarian, 99.2%; in the assay on SK-OV-3 ovarian it was 94%. The growth was 104% with IGROV1 ovarian, 102% in the assay on OVCAR-3 ovarian, 84% in the assay on HS 578T breast and 88.1% in the assay with NCI/ADR-RES ovarian.
In the case of `Cc1ccc(C)c2c1sc1nc3nc4sc5ccccc5n4c(=N)c3c(=O)n12`, the growth is 78.5% in the assay on SR leukemia; 89.4% in the assay with RPMI-8226 leukemia; 116% with OVCAR-8 ovarian; 91.3% in the assay on OVCAR-5 ovarian; 88% in the assay on OVCAR-4 ovarian; 92.5% with SK-OV-3 ovarian. In addition, the growth in the assay on IGROV1 ovarian is 64.3%; with OVCAR-3 ovarian, 89.4%; with HS 578T breast, 94.8%; in the assay on NCI/ADR-RES ovarian it was 97.6%.
Turning to `COc1ccc(C2SC(C)C(=O)N2CCc2cccs2)cc1OC` (stereo not given), the growth with SR leukemia is 63.8%; with RPMI-8226 leukemia it was 68.8%; with OVCAR-8 ovarian, 85.1%; with OVCAR-5 ovarian, 104%; with OVCAR-4 ovarian, 62.8%; with SK-OV-3 ovarian, 102%. Further, the growth in the assay with IGROV1 ovarian was 79.6%; in the assay on OVCAR-3 ovarian, 95.3%; in the assay on HS 578T breast, 95.4%; in the assay on NCI/ADR-RES ovarian it was 86.1%.
